Assay results published in the supplement of paper PMC3334620.
Over roughly 33,000 sequences, “E-score (-0.5 to 0.5)” has its median near -0.0059; the highest 2% begin near 0.26. The full list was thinned out, with the highest values kept by preference.

Biological target: T1, Cin5 (UniProt P40917)
T1 sequence: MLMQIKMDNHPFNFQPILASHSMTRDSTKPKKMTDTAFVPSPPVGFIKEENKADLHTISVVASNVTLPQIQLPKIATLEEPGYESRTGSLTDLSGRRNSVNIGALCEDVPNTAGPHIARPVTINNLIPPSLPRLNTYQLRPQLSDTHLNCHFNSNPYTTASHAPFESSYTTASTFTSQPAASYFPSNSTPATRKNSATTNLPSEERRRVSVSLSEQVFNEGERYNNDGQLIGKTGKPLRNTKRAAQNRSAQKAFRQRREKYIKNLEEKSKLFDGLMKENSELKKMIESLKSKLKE
Assay: PBM E-score (8-mer binding enrichment) (E-score (-0.5 to 0.5)); higher = stronger / more preferred TF binding
Conditions: protein concentration: 100 nM; construct: GST-full length
Method in brief: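 Full-length yeast transcription factors or their DNA-binding domains, GST-tagged and expressed with PURExpress, were applied at about 100-200 nM to universal all-10-mer Agilent arrays. These arrays had been made double-stranded by primer extension on fresh or once-stripped slides. Detection used fluorescent anti-GST, normalisation used masliner, and E-scores for ungapped eight-base words pooled with reverse complements came from the Universal PBM Analysis Suite.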

Row | Sequence | PBM E-score
1 | GCTTACCC | 0.00966
2 | CCCAATAC | -0.00655
3 | GCCGCTAC | -0.0553
4 | ATAACATA | 0.26
5 | AAGAAGTG | 0.015
6 | GTTAACTA | 0.205
7 | TACTTCGA | 0.183
8 | ATTGCTGA | 0.115
9 | CTGTCAGC | 0.148
10 | TTAAGCAA | 0.0545
11 | AAAGTTGC | 0.0362
12 | CATCTCAG | 0.268
13 | CTAATCAA | 0.301
14 | CTAGGAAC | -0.124
15 | CAATGGTA | 0.101
16 | GATAAGCA | 0.275
17 | ATATTACA | 0.209
18 | GGCCCAAC | -0.0745
19 | CATGATTC | -0.0303
20 | CGAGTTCA | -0.0225
21 | ACTATTAT | 0.137
22 | AACATAAT | 0.346
23 | GCATTATA | 0.152
24 | ACACGTTG | -0.238
25 | ATATGATC | 0.258

Row | Sequence | PBM E-score
26 | AAGAGCCG | -0.187
27 | AATATTGT | 0.28
28 | AAGCTTAC | 0.282
29 | TAGATGCA | 0.0348
30 | ATTAGATG | 0.239
31 | GATTACTA | 0.387
32 | AGCTTATA | 0.191
33 | ATTATCAC | 0.234
34 | ACATAAAG | 0.00631
35 | CAGACGAC | -0.168
36 | AGGCTTGA | -0.0503
37 | ACAGTTGG | 0.016
38 | AACATTAG | -0.0325
39 | TAATGAGA | 0.0551
40 | ACATAATG | 0.204
41 | TCACCAGA | -0.144
42 | AATATATT | 0.363
43 | ATCATAAT | 0.327
44 | ATAAGCGG | 0.206
45 | ATATGATG | 0.158
46 | CGTATTAC | 0.214
47 | AATTATGA | 0.257
48 | ATATAGTC | 0.258
49 | CCTTAGGA | 0.0118
50 | AACAAGTA | 0.0249

Row | Sequence | PBM E-score
51 | AGCGGTAT | 0.158
52 | ACCAATAT | 0.323
53 | GGTAAGAA | 0.011
54 | GCCTTTAC | -0.0984
55 | CAGTATGC | 0.0107
56 | ATATAACG | 0.273
57 | CAGCTTGC | -0.0574
58 | CATACTGA | 0.155
59 | CCAGATTA | 0.225
60 | CGTTGGGC | -0.0408
61 | ATTCCGCA | -0.0146
62 | ACTTCATC | -0.0118
63 | CATAAGCG | 0.267
64 | ATTGCTTA | 0.259
65 | TGTATTAA | 0.202
66 | AACAAAAT | 0.269
67 | ACATAATA | 0.364
68 | AATATATA | 0.18
69 | CCCCATCC | 0.00185
70 | AATCAGTC | 0.0788
71 | ATACAACA | 0.272
72 | ATTACAGA | 0.0804
73 | AGGAAAAG | 0.0753
74 | AATTAGAC | 0.0847
75 | AATGCGGG | 0.273

Row | Sequence | PBM E-score
76 | CAGCCGCC | -0.0669
77 | AGCCTTGC | -0.0563
78 | CTTATGCA | 0.106
79 | ACTATAAA | 0.146
80 | ATTACGTC | 0.371
81 | CGTATTTA | 0.308
82 | ATTACGGA | 0.322
83 | CGGATTAC | 0.122
84 | AGCAATTC | 0.0771
85 | AGTTTCGC | 0.0693
86 | AATTAATT | 0.0929
87 | GAACGTTA | -0.104
88 | CCGCCTAA | -0.0943
89 | CTTTTGAC | -0.0394
90 | GCGATTCA | 0.0512
91 | TACTGCCA | 0.0854
92 | TAAGCTTA | 0.372
93 | CTTGCACC | 0.0355
94 | ATTGAGTC | 0.103
95 | GGAATTGA | 0.199
96 | CTTACTAA | 0.313
97 | CTTACGAA | 0.26
98 | AAACCTGT | 0.0662
99 | CAATTAAC | 0.134
100 | ACGAGAGA | -0.0604

Row | Sequence | PBM E-score
101 | ACTATGTG | 0.0904
102 | ACAATACA | 0.144
103 | ATTATCCG | 0.289
104 | ACCAATTG | -0.0132
105 | CTATAACC | -0.144
106 | AGGCGGAA | -0.0282
107 | CGCGGTAC | -0.0212
108 | CGGCTTAC | 0.358
109 | TAAGATTA | 0.274
110 | ACCCTTAG | -0.101
111 | GGTTGAAA | -0.00909
112 | GGGCGAAA | 0.0331
113 | ACCGTACA | -0.108
114 | CTAAGCAC | 0.183
115 | GGGTAATA | 0.122
116 | CGTGCTTA | 0.273
117 | CATATTTC | 0.0909
118 | ATCCGTTC | 0.0322
119 | TATGGTAA | 0.288
120 | AATTAATG | 0.221
121 | AATAAGCA | 0.176
122 | ATAGTAAA | 0.198
123 | CACTGAAA | 0.108
124 | CACAACTA | 0.211
125 | ACTTACTA | 0.108

Row | Sequence | PBM E-score
126 | GATATTCA | 0.0685
127 | ATTAATCC | 0.18
128 | GATGATTA | 0.23
129 | TCCACTAA | 0.0246
130 | AATTCACA | 0.258
131 | CCCACGTA | -0.0439
132 | TAACGTAA | 0.415
133 | ATTTTTCC | -0.0233
134 | CTAAGAAA | -0.0357
135 | CCGTGTAC | 0.102
136 | CAATATAC | 0.181
137 | CGCCAAGC | -0.235
138 | ATTAGATA | 0.301
139 | AACACTGT | -0.0444
140 | ACAATCGA | 0.0876
141 | AATGCAAC | 0.0401
142 | ATATCATG | 0.0651
143 | ATCACGTG | 0.124
144 | CGGCTCGC | 0.0606
145 | ACGATTAT | 0.274
146 | ATTTTCCC | 0.0377
147 | CTGCTGAA | -0.212
148 | GGCCAACA | -0.0942
149 | ACAAATTG | 0.248
150 | AGTATAAT | 0.301

Row | Sequence | PBM E-score
151 | AAGCTACC | 0.106
152 | AAACCTTG | 0.072
153 | TAAGCACA | 0.314
154 | CTGACTTA | 0.298
155 | GCCCAATA | 0.0485
156 | ACAACCAT | 0.306
157 | TCGAGTCA | -0.0465
158 | ATACCATA | 0.259
159 | ATAGTTGC | 0.272
160 | CTCCACAC | -0.0294
161 | CCCTCGGC | -0.217
162 | ATACTTCA | 0.129
163 | AAATAACA | 0.171
164 | TCTAATCA | 0.231
165 | CGTGGTCA | -0.0679
166 | GGATATTA | 0.143
167 | AAAGATTA | 0.249
168 | GCAAGGGC | -0.235
169 | AGTAATCG | 0.262
170 | AATTCACG | -0.0153
171 | GATATCCA | 0.183
172 | GATATAAA | 0.0539
173 | AGCTGTAG | 0.139
174 | TTCTCCAA | -0.0656
175 | AAAGGGCA | -0.174

Row | Sequence | PBM E-score
176 | ACGTAAAG | 0.191
177 | GATGCTTA | 0.0868
178 | ACACCTCG | 0.0498
179 | CTCTATAC | -0.0333
180 | CCCATTCA | 0.214
181 | AAACTCAT | 0.205
182 | CTACGTAA | 0.24
183 | GCGCTGAA | -0.2
184 | AAACAGCA | 0.0422
185 | ATTACGAG | 0.299
186 | ATTTGATA | 0.319
187 | GATCCCTA | -0.0517
188 | AGCGCTTA | 0.157
189 | ACTATTAA | 0.162
190 | ACAAGACT | -0.039
191 | GAACGTAC | -0.115
192 | TAATAAAA | 0.235
193 | AGTATTAT | 0.0851
194 | ATGATCGA | 0.0882
195 | AAAAGTTT | 0.00197
196 | AGCTTCCT | 0.00798
197 | GTAATCTA | 0.354
198 | GCTAATCA | 0.212
199 | CCAAAGCG | -0.0566
200 | ACCGCGAC | -0.104

Row | Sequence | PBM E-score
201 | CAATATCC | 0.116
202 | GTTGATGA | 0.154
203 | AATTTATC | 0.27
204 | GCTTAAGA | -0.0654
205 | CTACGAAA | -0.0568
206 | ACTATTTC | 0.228
207 | CTGATTTC | -0.00928
208 | GGATTACA | 0.19
209 | TCCATTCA | 0.0889
210 | ACAGGACG | -0.133
211 | AGCTGATG | 0.14
212 | ATAAGCCA | 0.11
213 | ACTTAATC | 0.133
214 | AATGTAAC | 0.117
215 | AGGGAGAC | -0.0805
216 | CGGTAATA | 0.181
217 | CATATGTA | 0.172
218 | AAGGATCG | 0.00025
219 | AAGTACTG | -0.0282
